# ST2 IL33 inh: inhibitors of human ST2 (IL1RL1) binding to IL-33. 2.3% of 78,000 active. AID 1259354. Q01638. inhibition, % for hits at 17 µM. AlphaLISA ST2-Fc/biotin-IL-33 interaction, 1 h; in the data active means inhibition above about 30%
# Target sequence (Q01638 whole entry, looked up): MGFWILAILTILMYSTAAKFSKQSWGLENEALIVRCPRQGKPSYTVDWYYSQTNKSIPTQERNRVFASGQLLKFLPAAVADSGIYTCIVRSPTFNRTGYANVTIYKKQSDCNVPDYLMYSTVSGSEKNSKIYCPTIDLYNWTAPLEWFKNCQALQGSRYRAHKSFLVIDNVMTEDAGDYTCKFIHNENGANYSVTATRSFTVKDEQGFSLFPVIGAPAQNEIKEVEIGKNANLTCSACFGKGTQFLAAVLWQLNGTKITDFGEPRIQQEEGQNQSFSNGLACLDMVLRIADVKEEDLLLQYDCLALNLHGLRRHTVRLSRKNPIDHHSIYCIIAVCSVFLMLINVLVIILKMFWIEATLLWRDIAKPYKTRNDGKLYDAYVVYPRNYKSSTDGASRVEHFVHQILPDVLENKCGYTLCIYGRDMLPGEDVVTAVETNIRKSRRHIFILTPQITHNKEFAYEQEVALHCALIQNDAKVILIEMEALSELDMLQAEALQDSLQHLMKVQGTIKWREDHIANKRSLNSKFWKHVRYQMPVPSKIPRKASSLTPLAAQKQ
# The depositor's hits bear a star; i = inactive; ! = repeats disagree. The sample as a whole holds a higher share of hits than the screen did.
SMILES,ST2 IL33 inh
Cc1[nH]c(=O)[nH]c(=O)c1S(=O)(=O)NCCC12CC3CC(CC(C3)C1)C2,i
COc1ccccc1/C=C1/SC(=Nc2ccccc2Cl)NC1=O,33%*
O=[N+]([O-])CC(SCCO)c1ccc(O)cc1 (centres undefined),i
CC(=O)c1cc(C(C)(C)C)sc1C(C)(C)C,i
COc1cc([N+](=O)[O-])cc(C=Nc2ccc(-c3nc4c(C)cccc4o3)cc2)c1O,i
Cn1c(=O)cc(SCC(=O)NCCN2CCc3ccccc3C2)c2ccccc21,i
COc1ccc2c(c1)C(C)(C)C1(C=Cc3cc([N+](=O)[O-])cc(OC)c3O1)N2C (centres undefined),73%*
O=C(Nc1cccc(C(F)(F)F)c1)N[C@H]1[C@H](O)[C@@H](N2CCCCC2)[C@@H]2OC[C@H]1O2,i
NC(=O)CSc1nnc2c(n1)[nH]c1ccccc12,i
O=C(c1ccc(Cn2c(=O)[nH]c3ccsc3c2=O)cc1)N1CCN(c2ccccn2)CC1,i
COc1ccc(-c2cc(C(=O)Nc3sc4c(c3C#N)CCCC4)no2)cc1OC,i
Cc1ccccc1OCCCN1CCOCC1,i
Cc1ccc(NS(=O)(=O)c2c(C)n[nH]c2C)cc1,i
Nc1nnc(CCCNC(=O)C2CCCN(C3CCCCC3)C2)s1 (centres undefined),i
FC(F)(F)C1CN(c2ccc(-c3ccccc3)nn2)CCO1 (centres undefined),96%*
Nc1nc(-c2ccc(-c3ccccc3CN3CCOCC3)cc2)cs1,34%*
O=C(CNS(=O)(=O)c1ccc(Br)s1)NCCC1=CCCCC1,i
CC(C)NC(=O)C(=O)N1CCOC(c2ccc(Cl)cc2)C1 (centres undefined),i
Cc1ccc(C)c(S(=O)(=O)N=C2C=C(Nc3ccccc3)C(=O)c3ccccc32)c1,88%*
COc1ccc(CN2CCN(Cc3cc(OC)c(OC)cc3OC)CC2)cc1,i
Cc1ccc(NC(=O)c2cnn3c(C(F)(F)F)cc(-c4ccco4)nc23)c(C)c1,i
CC(=O)Nc1ccc(OCC(=O)Nc2c(C)cccc2C)cc1,i
OCCCn1c(-c2ccccc2)csc1=Nc1ccccc1,61%*
CC1(C)CC(=O)C2=C(C1)Nc1ccccc1N(C(=O)C(F)(F)F)C2c1cccc([N+](=O)[O-])c1 (centres undefined),i
O=[N+]([O-])c1ccccc1/C=C/c1ccc2cccc(O)c2n1,41%*
SMILES,ST2 IL33 inh
CC(C)(C)c1cc(Br)ccc1OCC(=O)Nc1sc2c(c1C(N)=O)CCCC2,i
Cn1ccnc1SCCNC(=O)C1CCC(=O)N(C2CCCCCC2)C1 (centres undefined),i
COc1ccccc1N1CCN(C(=O)c2cccn3c(=O)c4c5c(sc4nc23)CCCC5)CC1,i
O=C(C1CCCC1)N1CCN=C1SCc1cccnc1,i
COc1cc(C2C3=C(CCCC3=O)OC3=C2C(=O)CCC3)ccc1OCC(=O)O,i
COc1cc(-c2ccc(C)s2)cc2c1OCCN(CCc1cn[nH]c1)C2,i
COCCOc1cc(C)c2c(c1C)C[C@H]([C@H](C)C(=O)NCc1cccs1)CC2,i
N#Cc1c(-n2cccc2C=O)sc2c1CCCC2,i
COc1ccc(SCCc2ccccn2)cc1,i
COc1ccc2c(=O)c(-c3ccc(Br)cc3)coc2c1,i
Oc1oc(-c2ccc(Cl)cc2)nc1C=Nc1ccc(Br)cc1,i
CCCCNC(=O)C1(O)c2ccccc2NC(=O)N1c1ccc(Cl)c(Cl)c1 (centres undefined),i
O=[N+]([O-])c1cc(C=Nc2ccc(N3CCOCC3)cc2)ccc1Cl,48%*
O=C1Nc2ccccc2/C1=C/C(=O)c1ccc(Cl)cc1,32%*
Cc1cc(=O)[nH]c(SC(C)C(=O)N(C)Cc2ccc(C)o2)n1 (centres undefined),i
Brc1ccc(-c2ncnn2-c2ccc(Br)nc2)cc1,i
CC(C)c1ccc(NC(=O)C(NS(=O)(=O)c2cccs2)C(C)C)cc1 (centres undefined),i
Cc1ccc(CNS(=O)(=O)c2cccc3nonc23)o1,i
Cc1ccc2nc(CCc3cccc(NC(=O)C4CCCN(S(=O)(=O)N5CCCC5)C4)c3)[nH]c2c1 (centres undefined),i
COC(=O)c1ccc(N2C(=O)CSC2c2ccccc2)cc1 (centres undefined),i
CC1(C)OC(=O)C(=CNc2ccc(C(=O)O)cc2)C(=O)O1,i
N#CC1=C(N)OC2=C(C(=O)CC(c3ccccc3)C2)C1c1cc(Br)cs1 (centres undefined),i
Cc1cnn(-c2ccc3nnc(-c4ccc(Cl)cc4)n3n2)c1,36%*
CCCS(=O)(=O)N1CCC(C(=O)NC2CCCC2)CC1,i
COc1ccc(S(=O)(=O)N2CCN(C(=O)c3ccccc3)CC2)cc1F,i
SMILES,ST2 IL33 inh
Nc1ccc(Cl)c2c1C(=O)c1ccccc1C2=O,42%*
CC(C)C(=O)Nc1ccc2oc3ccc(NC(=O)C(C)C)cc3c(=O)c2c1,i
O=S(=O)(Nc1ccc(S(=O)(=O)Nc2ccc(F)cc2)cc1)c1ccccc1,i
c1cnc(Nc2nc(-c3ccncc3)cs2)nc1,i
NC(=O)c1ccccc1,i
COc1ccc(OC2CCN(C3CCCC3)CC2)c(C(=O)N2CCNC(=O)CC2)c1,i
CC(=O)Nc1ccc(S(=O)(=O)Nc2cccc(F)c2)cc1,i
COC(=N)CN1C(=O)c2ccccc2S1(=O)=O,i
CN(CCCNC(=O)Cn1nc(-c2ccccc2)ccc1=O)Cc1ccccc1,i
Cc1ccc(-c2cnc3ccccc3n2)cc1[N+](=O)[O-],i
N#CC1=C(N)N(c2ccccc2[N+](=O)[O-])C2=C(C(=O)CCC2)C1c1cccc([N+](=O)[O-])c1 (centres undefined),31%*
O=C1C2C3CCC(C3)C2C(=O)N1c1cccc(O)c1 (centres undefined),i
COc1ccc(C2CC(C(F)(F)F)n3nc(C(=O)N(C)Cc4ccccc4)c(Cl)c3N2)cc1 (centres undefined),i
OC1(c2ccccc2)CCN(Cc2cnc3c(-c4ccccc4)cnn3c2)CC1,33%*
Cc1ccc(-c2csc(/C(C#N)=C/c3ccccc3[N+](=O)[O-])n2)c(C)c1,57%*
CSc1nc(C(=O)N2CC(=O)N(Cc3cnn(C)c3)CC(OCc3cccnc3)C2)cs1 (centres undefined),i
CC(C)(C)c1ccc(C(=O)N2CCN(c3ccc([N+](=O)[O-])c(NCc4ccco4)c3)CC2)cc1,31%*
COc1ccccc1N=c1oc2ccccc2cc1C(=O)Nc1ccccc1,41%*
N/C(=N/OC(=O)COc1ccc(Cl)cc1)c1cccnc1,i
CCN(CC)CC[C@H]1CN(C(=O)Cc2ccccc2)CC[C@H]1CC(=O)O,i
Cc1ccc(C)c(-c2[nH]ncc2CN2CCCC(CNC(=O)c3cccs3)C2)c1 (centres undefined),i
Cc1ccn2c(Nc3ccccc3)c(-c3ccc(C)o3)nc2c1,i
CCC1CCCCN1CCCNC(=O)c1cc2cc3ccc(Cl)cc3nc2o1 (centres undefined),i
O=C(NCCN1CCOCC1)Nc1ccc(Cl)cc1,i
CC1(C)CC(=O)C2=C(C1)Nc1nc(SCc3ccccc3)nn1C2c1ccc(O)cc1 (centres undefined),i
Cc1nc(C(C)C)sc1C(=O)N(C)Cc1nc(-c2ccccn2)no1,i
CCN(CC)C(=O)CC[C@@H]1CNC(=O)[C@@H]2C[C@H](NC(=S)Nc3ccccc3)CN12,36%*
CC(=O)n1c2ccccc2c2c1c1ccccc1n2C,i

# Assay outcomes from PubChem BioAssay.
